Target: CaNbp2
Assay: SPOT peptide array binding signal intensity (averaged, normalized) (arbitrary units (background-subtracted, floor 0; scale differs between SH3 domains)); higher = stronger binding of the SH3 domain to the peptide
How it was run: (§1)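 Binding signal refers to normalized, background-subtracted spot intensity averaged over replicates, expressed in arbitrary units that differ between domains. GST-fused SH3 domains from four yeast species were incubated at 10 μg/ml overnight at 4°C on cellulose membranes of synthetic 15-mer peptides with cysteines replaced by serines. Bound protein was detected with anti-GST antibody, an HRP anti-mouse secondary and luminol, and quantified with Genespotter.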

Binder	SPOT peptide array binding signal intensity
PPIPIVPSSPAPPLP	47.5

Target: CaRvs167
Assay: as above
How it was run: as §1

Binder	SPOT peptide array binding signal intensity
PPIPIVPSSPAPPLP	≤ 0

Target: CaRvs167-3
Assay: as above
How it was run: as §1

Binder	SPOT peptide array binding signal intensity
PPIPIVPSSPAPPLP	≤ 0

Target: CaSho1
Assay: as above
How it was run: as §1

Binder	SPOT peptide array binding signal intensity
PPIPIVPSSPAPPLP	≤ 0

Target: CaSla1-D1-D2
Assay: as above
How it was run: as §1

Binder	SPOT peptide array binding signal intensity
PPIPIVPSSPAPPLP	≤ 0

Target: CaSla1-D3
Assay: as above
How it was run: as §1

Binder	SPOT peptide array binding signal intensity
PPIPIVPSSPAPPLP	≤ 0

Target: ScAbp1
Assay: as above
How it was run: as §1

Binder	SPOT peptide array binding signal intensity
PPIPIVPSSPAPPLP	≤ 0

Target: ScBbc1
Assay: as above
How it was run: as §1

Binder	SPOT peptide array binding signal intensity
PPIPIVPSSPAPPLP	≤ 0

Target: ScBem1-D1
Assay: as above
How it was run: as §1

Binder	SPOT peptide array binding signal intensity
PPIPIVPSSPAPPLP	≤ 0

Target: ScBzz1-D1
Assay: as above
How it was run: as §1

Binder	SPOT peptide array binding signal intensity
PPIPIVPSSPAPPLP	≤ 0

Target: ScBzz1-D2
Assay: as above
How it was run: as §1

Binder	SPOT peptide array binding signal intensity
PPIPIVPSSPAPPLP	≤ 0

Target: ScCyk3
Assay: as above
How it was run: as §1

Binder	SPOT peptide array binding signal intensity
PPIPIVPSSPAPPLP	≤ 0

Target: ScFus1
Assay: as above
How it was run: as §1

Binder	SPOT peptide array binding signal intensity
PPIPIVPSSPAPPLP	≤ 0

Target: ScHof1
Assay: as above
How it was run: as §1

Binder	SPOT peptide array binding signal intensity
PPIPIVPSSPAPPLP	1.5

Target: ScHse1
Assay: as above
How it was run: as §1

Binder	SPOT peptide array binding signal intensity
PPIPIVPSSPAPPLP	≤ 0

Target: ScLsb1
Assay: as above
How it was run: as §1

Binder	SPOT peptide array binding signal intensity
PPIPIVPSSPAPPLP	≤ 0

Target: ScLsb2
Assay: as above
How it was run: as §1

Binder	SPOT peptide array binding signal intensity
PPIPIVPSSPAPPLP	≤ 0

Target: ScLsb3
Assay: as above
How it was run: as §1

Binder	SPOT peptide array binding signal intensity
PPIPIVPSSPAPPLP	≤ 0

Target: ScLsb4
Assay: as above
How it was run: as §1

Binder	SPOT peptide array binding signal intensity
PPIPIVPSSPAPPLP	≤ 0

Target: ScMyo3
Assay: as above
How it was run: as §1

Binder	SPOT peptide array binding signal intensity
PPIPIVPSSPAPPLP	2260

Target: ScMyo5
Assay: as above
How it was run: as §1

Binder	SPOT peptide array binding signal intensity
PPIPIVPSSPAPPLP	1940

Target: ScNbp2
Assay: as above
How it was run: as §1

Binder	SPOT peptide array binding signal intensity
PPIPIVPSSPAPPLP	≤ 0

Target: ScPex13
Assay: as above
How it was run: as §1

Binder	SPOT peptide array binding signal intensity
PPIPIVPSSPAPPLP	≤ 0

Target: ScRvs167
Assay: as above
How it was run: as §1

Binder	SPOT peptide array binding signal intensity
PPIPIVPSSPAPPLP	≤ 0

Target: ScSho1
Assay: as above
How it was run: as §1

Binder	SPOT peptide array binding signal intensity
PPIPIVPSSPAPPLP	≤ 0

Target: ScSla1-D1-D2
Assay: as above
How it was run: as §1

Binder	SPOT peptide array binding signal intensity
PPIPIVPSSPAPPLP	≤ 0

Target: ScSla1-D3
Assay: as above
How it was run: as §1

Binder	SPOT peptide array binding signal intensity
PPIPIVPSSPAPPLP	0.25

Target: SpAbp1-D1
Assay: as above
How it was run: as §1

Binder	SPOT peptide array binding signal intensity
PPIPIVPSSPAPPLP	≤ 0

Target: SpBbc1
Assay: as above
How it was run: as §1

Binder	SPOT peptide array binding signal intensity
PPIPIVPSSPAPPLP	3.5

Target: SpBzz1-D1
Assay: as above
How it was run: as §1

Binder	SPOT peptide array binding signal intensity
PPIPIVPSSPAPPLP	≤ 0

Target: SpBzz1-D2
Assay: as above
How it was run: as §1

Binder	SPOT peptide array binding signal intensity
PPIPIVPSSPAPPLP	≤ 0

Target: SpCyk3
Assay: as above
How it was run: as §1

Binder	SPOT peptide array binding signal intensity
PPIPIVPSSPAPPLP	≤ 0

Target: SpHof1
Assay: as above
How it was run: as §1

Binder	SPOT peptide array binding signal intensity
PPIPIVPSSPAPPLP	≤ 0

Target: SpHof1-2
Assay: as above
How it was run: as §1

Binder	SPOT peptide array binding signal intensity
PPIPIVPSSPAPPLP	≤ 0

Target: SpHof1-3
Assay: as above
How it was run: as §1

Binder	SPOT peptide array binding signal intensity
PPIPIVPSSPAPPLP	≤ 0

Target: SpHse1
Assay: as above
How it was run: as §1

Binder	SPOT peptide array binding signal intensity
PPIPIVPSSPAPPLP	26.8

Target: SpLsb1
Assay: as above
How it was run: as §1

Binder	SPOT peptide array binding signal intensity
PPIPIVPSSPAPPLP	≤ 0

Target: SpLsb4
Assay: as above
How it was run: as §1

Binder	SPOT peptide array binding signal intensity
PPIPIVPSSPAPPLP	≤ 0

Target: SpMyo1
Assay: as above
How it was run: as §1

Binder	SPOT peptide array binding signal intensity
PPIPIVPSSPAPPLP	1080

Target: SpNbp2
Assay: as above
How it was run: as §1

Binder	SPOT peptide array binding signal intensity
PPIPIVPSSPAPPLP	≤ 0

Target: SpPex13
Assay: as above
How it was run: as §1

Binder	SPOT peptide array binding signal intensity
PPIPIVPSSPAPPLP	≤ 0

Target: SpRvs167
Assay: as above
How it was run: as §1

Binder	SPOT peptide array binding signal intensity
PPIPIVPSSPAPPLP	≤ 0

Target: SpSla1-D1-D2
Assay: as above
How it was run: as §1

Binder	SPOT peptide array binding signal intensity
PPIPIVPSSPAPPLP	≤ 0

Target: SpSla1-D3
Assay: as above
How it was run: as §1

Binder	SPOT peptide array binding signal intensity
PPIPIVPSSPAPPLP	≤ 0

— the supplement of paper PMC4466140
